Data from PubChem BioAssay AID778 (Sanford-Burnham Center for Chemical Genomics, 2007).
The whole screen tested about 96,000 compounds, of which about 20,000 (21%) were called active.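 The calls were made as follows: active = CYP2C19 inhibition above a set limit at 5 µM in the primary screen (cut at about 50% in these data); inactive = the rest.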 Only a sample is shown.

Target: Cytochrome P450 2C19 (Homo sapiens) (UniProt P33261)
Experiment: blockers of cytochrome P450 2C19 activity – biochemical, luminescence, ADME assay, primary screen (AID 778);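 also: plate controls were negative control wells for no effect and 2.5 mM tranylcypromine positive control for full effect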
Conditions: CYP2C19 Supersomes, luciferin-H EGE luminescence, 30 min; at 5 µM; active compounds read high

Chain of Cytochrome P450 2C19 (Homo sapiens) (P33261 whole entry, looked up): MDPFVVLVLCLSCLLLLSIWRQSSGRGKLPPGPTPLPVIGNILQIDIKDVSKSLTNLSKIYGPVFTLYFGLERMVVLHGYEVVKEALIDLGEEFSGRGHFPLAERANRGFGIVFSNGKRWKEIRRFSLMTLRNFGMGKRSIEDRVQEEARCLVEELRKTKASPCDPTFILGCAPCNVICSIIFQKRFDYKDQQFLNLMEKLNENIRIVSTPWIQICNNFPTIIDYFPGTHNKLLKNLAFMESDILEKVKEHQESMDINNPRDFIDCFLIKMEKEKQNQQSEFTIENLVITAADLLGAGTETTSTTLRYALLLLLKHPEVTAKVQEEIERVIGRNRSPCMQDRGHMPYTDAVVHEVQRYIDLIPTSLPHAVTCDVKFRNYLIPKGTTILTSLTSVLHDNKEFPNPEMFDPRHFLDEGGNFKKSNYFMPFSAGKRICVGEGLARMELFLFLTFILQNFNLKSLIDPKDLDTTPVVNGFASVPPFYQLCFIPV

Row | Structure (SMILES) | inhibition
1 | c1nc(COc2nsnc2N2CCOCC2)cs1 | 53.5% (active)
2 | CC(C)(O)C#Cc1ccc(C(=O)N2CCC(C(N)=O)(N3CCCCC3)CC2)cc1 | 14.8% (inactive)
3 | CC(=O)Nc1cccc(-c2csc(Nc3cccc(C)n3)n2)c1 | 5.7% (inactive)
4 | Cn1c(C(=O)NCCCN2CCN(c3cccc(Cl)c3)CC2)cc2c(=O)n(C)c3ccccc3c21 | 18% (inactive)
5 | Cc1nn(C)c(Oc2ccccc2)c1[N+](=O)[O-] | 64% (active)
6 | CCn1c(SCC(=O)Nc2cc(C)ccc2C)nnc1-c1cnccn1 | 71.7% (active)
7 | OC(COc1ccc2c(c1)CCC2)CN1CCN(c2cccc(Cl)c2)CC1 (configuration not stated) | 59.3% (active)
8 | Cc1occc1C(=O)Nc1nnc(-c2ccncc2)s1 | 98.1% (active)
9 | CCOc1ccccc1C(=O)NCc1ccco1 | 14.6% (inactive)
10 | O=C(Nc1ncc2c(n1)CC(c1ccco1)CC2=O)c1ccc(Cl)cc1 (configuration not stated) | 28.4% (inactive)
11 | O=C(/C=C/c1ccccc1)c1ccoc1 | 35% (inactive)
12 | CCOC(=O)c1c(NC(=O)c2ccc(N3CCOCC3)c([N+](=O)[O-])c2)sc(C)c1C | 2.9% (inactive)
13 | Cc1ccc2c(c1)-c1c(ssc1=S)C(C)(C)N2C(=O)CN1C(=O)c2ccccc2C1=O | 25.1% (inactive)
14 | COc1ccc2[nH]c(=O)c(-c3noc(-c4ccc(F)cc4)n3)cc2c1 | -20.6% (inactive)
15 | COc1cc(OC)cc(-c2cc3nc(C4CCN(C(=O)OC(C)(C)C)CC4)cc(=O)n3[nH]2)c1 | 2.8% (inactive)
16 | Clc1ccc(CSc2nnc(/C=C/c3ccccc3)o2)c(Cl)c1 | 1.6% (inactive)
17 | N#C/C(=C1/CCCN1)c1ccccn1 | -7.3% (inactive)
18 | CON(C)S(=O)(=O)c1ccc2c(c1)NC(=O)C1CCCN21 (configuration not stated) | 4.3% (inactive)
19 | c1ccc2cc(OCCN3CCCC3)ccc2c1 | 4.2% (inactive)
20 | CCOC(=O)N1CCN(CC(=O)n2c(C)c(C)c3ccccc32)CC1 | 37.1% (inactive)
21 | CN(C)Cc1c(O)ccc2occ(C(O)c3ccccc3)c12 (configuration not stated) | 70.5% (active)
22 | Cc1ccc2[nH]c(=O)c(CN(CCCN(C)C)C(=O)Nc3cccc(Cl)c3)cc2c1 | -4.4% (inactive)
23 | COc1ccc(Cc2nnc(NS(=O)(=O)Cc3ccccc3)s2)cc1 | 9% (inactive)

Row | Structure (SMILES) | inhibition
24 | CCc1ccccc1N(CC(=O)NCCSCc1ccco1)S(C)(=O)=O | 24% (inactive)
25 | COc1ccccc1NC(=O)[C@H](COCc1ccccc1)NC(=O)OC(C)(C)C | 54.6% (active)
26 | CC(C)(C)N1CC(c2nc3ccccc3n2Cc2ccc(F)cc2)CC1=O (configuration not stated) | 12.1% (inactive)
27 | c1ccc(-c2cn3c(n2)CCc2ccc4cccnc4c2-3)cc1 | 15.9% (inactive)
28 | Cc1c(Nc2cc(N3CCCC(C)C3)c3nonc3c2[N+](=O)[O-])c(=O)n(-c2ccccc2)n1C (configuration not stated) | 19.5% (inactive)
29 | Nc1c(C(=O)NCc2ccccc2)nnn1Cc1cccc(Cl)c1 | 6.4% (inactive)
30 | Cc1nc(C)c(C(=O)N(c2ccc(C)c(C)c2)C(C(=O)NCc2ccco2)c2ccccc2)s1 (configuration not stated) | 7.8% (inactive)
31 | Cc1ccc(S(=O)(=O)N2CCC(C(=O)NCC3CCCO3)CC2)cc1 (configuration not stated) | 6.5% (inactive)
32 | COc1ccc(-n2c(SCC(=O)Nc3sc4c(c3C#N)CCCC4)nnc2-c2ccc(O)cc2)cc1 | 26.8% (inactive)
33 | O=C1CCCc2c1[nH]c1ccc(Br)cc21 | 15.9% (inactive)
34 | COC(=O)c1ccc(CSc2nc3cc(Cl)ccc3o2)cc1 | -5.7% (inactive)
35 | CSCCC(NC(=O)c1ccco1)C(=O)OCC(=O)Nc1ncc(Cl)c(C)c1Cl (configuration not stated) | 12.9% (inactive)
36 | O=C(Cc1ccccc1)n1nc(-c2ccccc2)nc1NCc1ccco1 | 15.9% (inactive)
37 | CC(C)c1ccc(C(=O)NCCCc2ccccc2)cc1 | 14.8% (inactive)
38 | O=C(c1ccc(=O)[nH]c1)N(Cc1ccco1)C1(C(=O)NC2CCCCC2)CCCCC1 | -4.2% (inactive)
39 | Cc1ccc(C(=O)N2CCCC2)c(F)c1F | 9.6% (inactive)
40 | Cc1cc(NC(=O)COc2ccc(Cl)cc2Cl)n(CCC#N)n1 | 99.1% (active)
41 | Cc1cccc(NC(=O)CN2C(=O)CNC2=O)c1 | -10.1% (inactive)
42 | O=C(COC(=O)c1ccc(S(=O)(=O)N2CCc3ccccc3C2)cc1)NC(=O)NCc1ccco1 | 8.9% (inactive)
43 | C=CCC(NCc1ccco1)c1ccc(OC)cc1 (configuration not stated) | -0.2% (inactive)
44 | COCCN1Cc2cccc(C(=O)Nc3ccccc3OC)c2C1=O | 34.9% (inactive)
45 | CC(C)N1C(=O)C2C(C(=O)NC3CCCCC3)C3C=CC2(O3)C1C(=O)NC1CCCC1 (configuration not stated) | 6.6% (inactive)
46 | Cc1cc2cc(CNC(=O)c3cccs3)ccc2[nH]1 | 86.8% (active)

Row | Structure (SMILES) | inhibition
47 | O=C(CC1NCCNC1=O)Nc1ccc(Oc2ccccc2)cc1 (configuration not stated) | -0.6% (inactive)
48 | CCn1c(-c2ccoc2C)n[nH]c1=S | 1.3% (inactive)
49 | N#CC1=C(N)Oc2cc(O)ccc2C1C1CCCCC1 (configuration not stated) | 35.8% (inactive)
50 | Cc1ccc(NC(=O)CN(C)S(=O)(=O)c2cnc[nH]2)cc1C | 88.7% (active)
51 | C=CCn1c(SCC(=O)Nc2nc3ccccc3s2)nnc1-c1ccccc1O | 54.6% (active)
52 | CC(=O)Nc1nonc1-c1nc2ccccc2n1Cc1ccccn1 | -7.6% (inactive)
53 | Cc1ccc(C(=O)N2CCCCCC2)cc1Br | 26.6% (inactive)
54 | Cc1ccccc1OCC(=O)Nc1ccc(N2CCN(C(=O)C(C)C)CC2)c(Cl)c1 | 42.7% (inactive)
55 | CC1CN(C(=O)CN2C(=O)NC(C)(c3ccccc3)C2=O)CC(C)O1 (configuration not stated) | -12.4% (inactive)
56 | CC(C)C(c1nnnn1Cc1ccccc1)N1CCC(C(N)=O)CC1 (configuration not stated) | 10% (inactive)
57 | CCOC(=O)C1CCCN(C(=O)CN(c2ccc(OC)cc2)S(=O)(=O)c2c(C)noc2C)C1 (configuration not stated) | 12.3% (inactive)
58 | N#Cc1c(N)n(CCOC(=O)c2ccc(Cl)cc2)c2nc3ccccc3nc12 | 29.4% (inactive)
59 | CCn1c(SCC(=O)Nc2cc(C)c(Cl)cc2OC)nnc1-c1ccco1 | 70.6% (active)
60 | CC(=O)Oc1ccc(C(C)=O)c2c1OCCO2 | 12.1% (inactive)
61 | O=C(Nc1cc(=O)[nH]c2ncnn12)c1ccccc1Cl | 2.2% (inactive)
62 | COc1cccc(NC(=O)C(C)Oc2ccccc2)c1 (configuration not stated) | 79.9% (active)
63 | Cc1ccc(Oc2ccc(N)cc2)cc1 | 87.9% (active)
64 | COc1cc(OC)c(C(=O)NC2CC(C)(C)NC(C)(C)C2)cc1OC | -7.8% (inactive)
65 | CC(Sc1nc2ccccc2c(=O)n1Cc1ccco1)C(=O)c1ccccc1 (configuration not stated) | 74.1% (active)
66 | O=C1CCCC(O)=C1C=NCCc1ccccc1 | 12.8% (inactive)
67 | Cc1cc(C)c(S(=O)(=O)NCCCN2CCOCC2)cc1Br | 53.9% (active)
